“And” between values parts separate entries of the source, which are not always exact repeats. Identical values can stand only once. Results filed as inconclusive are left out. The source made the active and inactive calls. Cut-off read from the data, not from the text of the source, unless noted: active = inhibition above about 80%; inactive = the rest.
Legend:
[1] = growth inhibition, single agents and combos, HTB85, cell-based, BGB or cisplatin IC20 combos, synergistic combos for chromothripsis tumors (AID 1671453); conditions: HTB85 osteosarcoma cells, drug combinations, stronger effect = higher value;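 note: cells exposed for 96 hours before readout; 0% = vehicle DMSO and 100% = high DMSO killing control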
[2] = growth inhibition, single agents and combos, CRL2098, cell-based, BGB or cisplatin IC20 combos, synergistic combos for chromothripsis tumors (AID 1671454); conditions: CRL2098 osteosarcoma cells, drug combinations, stronger effect = higher value;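 note: cells exposed for 96 h before readout; 0% = vehicle DMSO and 100% = killing by high DMSO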
[3] = growth inhibition, single agents and combos, HD-MB03, cell-based, BGB or cisplatin IC20 combos, synergistic combos for chromothripsis tumors (AID 1671455; in the data active = inhibition above about 83%;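 note: 0% = vehicle DMSO and 100% = high DMSO as cytotoxic control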); conditions: HD-MB03 medulloblastoma cells, stronger effect = higher value
[4] = growth inhibition, single agents and combos, UWB1.289, cell-based, BGB or cisplatin combos, synergistic combos for chromothripsis tumors (AID 1671456); conditions: UWB1.289 ovarian carcinoma cells, stronger effect = higher value;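 note: cells exposed to compound for four days; 0% = vehicle DMSO and 100% = killing by high DMSO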
[5] = growth inhibition, single agents and combos, LFS_MB_2R, cell-based, cisplatin combos, synergistic combos for chromothripsis tumors (AID 1671457); conditions: LFS_MB_2R medulloblastoma cells, stronger effect = higher value;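 note: cells exposed to compound for four days before readout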
[6] = growth inhibition, MDA-MB-436, cell-based, BGB or cisplatin combos, synergistic combos for chromothripsis tumors (AID 1671458; call rule not given here;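 note: cells exposed for 96 hours; 0% = vehicle DMSO and 100% = killing by high DMSO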); conditions: MDA-MB-436 breast carcinoma growth inhibition, drug combinations, stronger effect = higher value
[7] = UWB1.289_BRCA1 ovarian cancer growth, cell-based, BGB or cisplatin combinations (AID 1671459); conditions: UWB1.289 BRCA1 ovarian carcinoma, drug combinations, stronger effect = higher value
[8] = drug combination toxicity in non-malignant astrocytes – cell-based, BGB or cisplatin IC20 combos, cytotoxicity control for chromothriptic childhood tumor combination screen (AID 1671460); conditions: Human astrocytes, viability inhibition, drug combinations, at 0.5 µM, stronger effect = higher value;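 note: cells exposed to compounds for 96 hours before viability readout; 0% = vehicle and 100% = killing control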
[9] = BT084 cell growth, single and combined drugs, ICGC_MB145, cisplatin and BGB IC40 combos (AID 1671461); conditions: BT084 medulloblastoma cells, drug combinations, stronger effect = higher value;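 note: cells exposed to drugs for 96 hours; 0% = vehicle DMSO and 100% = high DMSO full killing control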
[10] = RCMB18 cell growth, single agent and combined, cisplatin and BGB IC40 combos (AID 1671462); conditions: RCMB18 medulloblastoma cells, stronger effect = higher value;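 note: cells exposed to compound for four days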
[11] = CRL1545 cell growth, single agent and combined, cisplatin and BGB IC20 combos (AID 1671464); conditions: CRL1545 osteosarcoma cells, stronger effect = higher value;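 note: cells exposed to compound for 96 hours before readout; 0% = vehicle DMSO and 100% = high DMSO killing control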
[12] = molecular target: ATP-dependent translocase ABCB1 (Homo sapiens) (UniProt P08183); experiment: P-glycoprotein substrate transport blockade – cell-based (AID 377; in the data active = fluorescence slope change above about 50%); conditions: MDR1-expressing cells, fluorescent substrate accumulation slope; stronger effect = higher value; concentration not given here
[13] = compounds altering viability of human ES cells (AID 493140; call rule not given here;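 note: cells exposed to compounds for four days before counting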); conditions: human embryonic stem cell survival screen; stronger effect = higher value
[14] = viability loss with induced miR-34 in A549 – imaging, A549 dox-inducible miR-34, nuclei and caspase counts, primary screen (AID 1347080;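 active = compounds whose cell count with miR-34 switched on is under 0.7 times the count with it off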); conditions: A549 miR-34 inducible, Hoechst nuclei count, 48 h
[15] = P. berghei load reduction in hepatocytes – cell-based, HepG2, luciferase luminescence, HepG2 viability, primary screen (AID 624349; in the data active = parasite load remaining mostly below about 12%, no sharp cut-off; inactive = mostly above about 10%;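 note: 100% = mean of DMSO negative control wells on the same plate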); conditions: P. berghei liver stage in HepG2, luciferase luminescence, concentration not given here; parasite load remaining: stronger effect = lower value; viability: measured here: HepG2 viability without parasites
[16] = compounds altering circadian rhythm period length – cell-based, LOPAC library, luminescence reporter (AID 2774; call rule not given here;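 note: values are relative to mean of DMSO wells on each plate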); conditions: circadian reporter cells, at 7 µM, actives lie on both sides
[17] = system: Hepatitis C virus NS3 helicase; experiment: blockers of NS3h binding to ssDNA – biochemical, fluorescence polarization, LOPAC1280 library, primary screen (AID 687035; in the data active = inhibition above about 37%); conditions: Purified HCV NS3 helicase, Cy5-dT15 ssDNA binding fluorescence polarization; stronger effect = higher value; concentration not given here
[18] = compounds altering Cy5-DNA-NS3h complex signal – biochemical, LOPAC1280, artefact control for HCV NS3 helicase inhibitor project (AID 687037; call rule not given here); conditions: Cy5-DNA-NS3h complex fluorescence interference counterscreen
[19] = galactose survival enhancers in mitochondrial complex I cybrids – cell-based, galactose medium, ATP luminescence, primary screen (AID 1645843;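 active = z-score of at least 1.8 in each of two replicates, scored against plate mean and spread of sample wells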;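 note: positive z means more ATP and so rescue of galactose-driven cybrid death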); conditions: complex I mutant cybrid cells, 72 h, stronger effect = higher value
[20] = measured here: combination with cisplatin, at 0.5 µM
[21] = stronger effect = lower value, cell number ratio, induced over uninduced
[22] = measured here: relative caspase fold change +Dox/-Dox
[23] = measured here: total cells with miR-34 induction, stronger effect = lower value
[24] = measured here: total cells without miR-34 induction

Sequence of ATP-dependent translocase ABCB1 (Homo sapiens) (P08183 whole entry, looked up): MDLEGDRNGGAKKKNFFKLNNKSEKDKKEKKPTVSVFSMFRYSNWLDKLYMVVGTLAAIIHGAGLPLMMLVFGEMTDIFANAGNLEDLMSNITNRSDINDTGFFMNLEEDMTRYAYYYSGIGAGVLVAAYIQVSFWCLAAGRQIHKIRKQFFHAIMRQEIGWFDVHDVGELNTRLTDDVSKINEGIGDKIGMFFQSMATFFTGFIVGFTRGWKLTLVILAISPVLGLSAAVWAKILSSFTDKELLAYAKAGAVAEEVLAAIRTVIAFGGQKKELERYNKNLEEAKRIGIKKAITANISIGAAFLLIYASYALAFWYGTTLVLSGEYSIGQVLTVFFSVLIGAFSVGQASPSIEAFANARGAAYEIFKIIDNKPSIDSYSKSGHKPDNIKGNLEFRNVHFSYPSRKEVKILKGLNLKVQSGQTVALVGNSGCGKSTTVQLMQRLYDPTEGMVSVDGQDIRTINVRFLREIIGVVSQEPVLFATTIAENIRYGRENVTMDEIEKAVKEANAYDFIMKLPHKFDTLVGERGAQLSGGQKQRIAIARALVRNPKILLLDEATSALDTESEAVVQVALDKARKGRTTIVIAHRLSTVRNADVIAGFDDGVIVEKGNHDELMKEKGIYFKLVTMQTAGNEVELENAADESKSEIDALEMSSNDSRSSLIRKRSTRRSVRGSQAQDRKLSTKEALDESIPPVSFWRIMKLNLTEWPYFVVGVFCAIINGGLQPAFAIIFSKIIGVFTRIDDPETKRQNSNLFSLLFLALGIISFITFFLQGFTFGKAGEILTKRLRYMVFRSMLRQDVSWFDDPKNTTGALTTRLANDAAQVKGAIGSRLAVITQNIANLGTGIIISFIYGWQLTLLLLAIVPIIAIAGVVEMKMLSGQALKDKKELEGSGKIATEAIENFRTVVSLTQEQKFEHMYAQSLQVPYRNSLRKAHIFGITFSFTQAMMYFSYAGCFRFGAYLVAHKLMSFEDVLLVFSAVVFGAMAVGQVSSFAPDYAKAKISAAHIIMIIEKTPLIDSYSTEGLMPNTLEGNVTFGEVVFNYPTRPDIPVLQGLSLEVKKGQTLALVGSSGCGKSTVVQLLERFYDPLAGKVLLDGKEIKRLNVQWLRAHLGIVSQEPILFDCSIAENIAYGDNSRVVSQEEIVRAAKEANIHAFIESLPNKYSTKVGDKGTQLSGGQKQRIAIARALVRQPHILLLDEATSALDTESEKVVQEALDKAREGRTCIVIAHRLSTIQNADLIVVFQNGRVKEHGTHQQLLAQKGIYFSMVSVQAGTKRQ

In the case of Nc1ccccc1NC(=O)CCCCCCC(=O)Nc1ccccc1, the inhibition ([1]; measured here: with BGB IC20, at 5 µM) is reported as 19.2% and 7.94%, the inhibition ([1]; measured here: with cisplatin IC20, at 0.5 µM) is reported as -1.97% and -10.6% and the inhibition ([1]; measured here: with cisplatin IC20, at 5 µM) is reported as 29.1% and 24.4%. For the same compound, the inhibition ([1]; single agent, at 5 µM) was 11.1% and 13.2%, the inhibition ([2]; at 0.5 µM) was -31.9% (inactive) and -38.7% (inactive) and the inhibition ([2]; measured here: combination with BGB at IC20, at 0.5 µM) was -43.5% and -26.6%. For the same compound, the inhibition ([2]; measured here: combination with cisplatin at IC20, at 0.5 µM) was -10.1% and -25.3%, the inhibition ([3]; at 0.5 µM) was -7.05% (inactive) and -2.46% (inactive) and the inhibition ([3]; measured here: combo with BGB at IC20, at 0.5 µM) was -17.3% and -8.59%. For the same compound, the inhibition ([3]; measured here: combo with cisplatin at IC20, at 0.5 µM) was -8.12% and 7.03%, the inhibition ([4]; at 0.5 µM) was -2.22% (inactive) and -4.15% (inactive) and the inhibition ([4]; measured here: inhibition with BGB combination, at 0.05 µM) was -17% and -12.6%. For the same compound, the inhibition ([4]; measured here: inhibition with cisplatin combination, at 0.05 µM) was -16.5% and -4.91%, the inhibition ([5]; at 0.5 µM) was -23.5% (inactive) and -15.8% (inactive) and the inhibition [5, 20] was -37.7% and -10.7%. For the same compound, the inhibition ([5]; measured here: combination with cisplatin, at 5 µM) was 7.67% and 25.4%, the inhibition ([6]; at 0.5 µM) was -14.6% (inactive) and -1.03% (inactive) and the inhibition ([6]; measured here: BGB combination, at 0.5 µM) was -7.46% and 0.27%. The inhibition ([6]; measured here: BGB combination, at 5 µM) was 5.07% and 2.02%, the inhibition ([6]; measured here: cisplatin combination, at 0.5 µM) was -38.4% and 3.8% and the inhibition ([6]; measured here: cisplatin combination, at 5 µM) was -8.44% and 23.3%. For the same compound, the inhibition ([7]; BGB combination, concentration series, at 5 µM) was 0.199% and 30.8%, the inhibition ([7]; at 0.5 µM) was -7.51% (inactive) and -1.85% (inactive) and the inhibition ([7]; cisplatin combination, concentration series, at 5 µM) was 21% and 30.8%. For the same compound, the inhibition [8] was 4.47% (inactive) and 4% (inactive), the inhibition ([8]; measured here: combo with BGB IC20) was 8.04% and 0.536% and the inhibition ([8]; measured here: combo with cisplatin IC20) was -1.54% and 9.6%. The inhibition ([9]; at 0.5 µM) was 4.38% (inactive) and 12.8% (inactive), the inhibition ([9]; cisplatin combination, at 0.5 µM) was -7.78% and 20.7% and the inhibition ([9]; cisplatin combination, at 5 µM) was -10.7% and 73.5%. For the same compound, the inhibition ([9]; measured here: BGB IC40 combination 0.05 uM, at 0.05 µM) was 4.05% and -2.15%, the inhibition ([9]; single agent, at 5 µM) was 24.6% and 32.9% and the inhibition ([10]; at 0.5 µM) was 7.96% (inactive) and 7.04% (inactive). For the same compound, the inhibition ([10]; cisplatin combo, at 5 µM) was 43.6% and 67.7%, the inhibition ([10]; measured here: BGB IC40 combination, at 0.05 µM) was -7.17% and -10.2% and the inhibition [10, 20] was 5.88% and 41.6%. The inhibition ([10]; single agent, at 5 µM) was 30.6% and 7.16%, the inhibition ([11]; at 0.5 µM) was 12.1% (inactive) and 5.27% (inactive) and the inhibition ([11]; measured here: with BGB IC20 combination, at 0.5 µM) was -6.11% and -18%. For the same compound, the inhibition ([11]; measured here: with cisplatin IC20 combination, at 0.5 µM) was 19.9% and 16.9%, the inhibition ([11]; single agent, at 0.05 µM) was 13.3% and -6.35% and the inhibition ([11]; single agent, at 5 µM) was 14.5% and 19.2%.

In the case of CC[C@@]1([C@@H]2O[C@@H]([C@H]3O[C@@](O)(CO)[C@H](C)C[C@@H]3C)C[C@@H]2C)CC[C@H]([C@]2(C)CC[C@]3(C[C@H](O)[C@@H](C)[C@@H]([C@@H](C)[C@@H](OC)C(C)C(=O)O)O3)O2)O1 (stereo partly specified), the fluorescence slope change [12] is reported as 168% (active), the survival [13] is reported as 0.417 (inactive) and the fold change [14, 21] is reported as 1.05 (inactive). For the same compound, the fold change [14, 22] was 1.84, the cell count [14, 23] was 1810 and the cell count [14, 24] was 1730.

In the case of COc1c(O[C@@H]2O[C@H](CO)[C@@H](O)[C@H](O)[C@H]2O)cc2c(c1OC)-c1ccc(SC)c(=O)cc1C(NC(C)=O)CC2 (stereo partly specified), the fluorescence slope change [12] is reported as 56.6% (active), the survival [13] is reported as 8.17 (inactive) and the parasite load remaining [15] is reported as 68.6% (inactive) and 75.2% (inactive). For the same compound, the viability [15] was 120% and 78%, the fold change [14, 21] was 0.892 (inactive) and the fold change [14, 22] was 1.15. For the same compound, the cell count [14, 23] was 8970 and the cell count [14, 24] was 10100.

With CNc1ncnc2c1ncn2[C@H]1C[C@H](OP(=O)(O)O)[C@@H](COP(=O)(O)O)O1 the period change [16] was -0.03 h (inactive), the inhibition [17] was -4% (inactive) and the fluorescence ratio (interference) [18] was 1 (inactive). For the same compound, the fold change [14, 21] was 1.08 (inactive), the fold change [14, 22] was 1.03 and the cell count [14, 23] was 10600. The cell count [14, 24] was 9840 and the z-score [19] was 0.465 (inactive).

With CC(=O)O[C@H]1CC2(C)[C@@H](C[C@@H](O)[C@H]3[C@@]4(C)CC[C@@H](O)[C@@H](C)[C@@H]4CC[C@@]32C)C1=C(CCC=C(C)C)C(=O)O (stereo partly specified) the period change [16] was -0.06 h (inactive), the inhibition [17] was -2% (inactive) and the fluorescence ratio (interference) [18] was 1 (inactive). The fold change [14, 21] was 0.982 (inactive), the fold change [14, 22] was 1.41 and the cell count [14, 23] was 9740. The cell count [14, 24] was 9920 and the z-score [19] was 4.71 (active).

With COC(=O)[C@H]1[C@H]2C[C@@H]3c4[nH]c5cc(OC)ccc5c4CCN3C[C@H]2C[C@@H](OC(=O)/C=C/c2cc(OC)c(OC)c(OC)c2)[C@@H]1OC the fluorescence slope change [12] was 61% (active), the survival [13] was 9.58 (inactive) and the parasite load remaining [15] was 26.9% (inactive) and 41.8% (inactive). The viability [15] was 94.2% and 77.7%, the fold change [14, 21] was 0.865 (inactive) and the fold change [14, 22] was 1.32. For the same compound, the cell count [14, 23] was 7260 and the cell count [14, 24] was 8390.

In the case of CCCCCCCCCC(=O)OCC(CO)OC(=O)CCCCCCCCC (stereo unspecified), the survival [13] is reported as 93.4 (inactive), the fold change [14, 21] is reported as 1.02 (inactive) and the fold change [14, 22] is reported as 0.801. For the same compound, the cell count [14, 23] was 4940 and the cell count [14, 24] was 4860.

For COC(C)(C)CCCC(C)C/C=C/C(C)=C/C(=O)O (stereo unspecified), the survival [13] was 91.1 (inactive), the fold change [14, 21] was 0.916 (inactive) and the fold change [14, 22] was 0.969. It also gave a cell count [14, 23] of 5680 and a cell count [14, 24] of 6210.

In the case of CCCCCCCCCCCCCCCCOCC(CO)OC(C)=O (stereo unspecified), the survival [13] is reported as 63.3 (inactive), the fold change [14, 21] is reported as 0.942 (inactive) and the fold change [14, 22] is reported as 1.66. For the same compound, the cell count [14, 23] was 5510 and the cell count [14, 24] was 5840.

In the case of CCCCC/C=C\C[C@@H](O)/C=C/C=C/C=C\[C@@H](O)CCCC(=O)O, the survival [13] is reported as 102 (inactive), the fold change [14, 21] is reported as 0.993 (inactive) and the fold change [14, 22] is reported as 1.34. It also gave a cell count [14, 23] of 6200 and a cell count [14, 24] of 6240.

With O[C@@H]1[C@@H](O)C=C2CCN3Cc4cc5c(cc4[C@H]1C23)OCO5 (stereo partly specified) the fluorescence slope change [12] was 10.1% (inactive), the survival [13] was 0.583 (inactive) and the parasite load remaining [15] was -0.065% (active). For the same compound, the viability [15] was 101%, the fold change [14, 21] was 0.89 (inactive) and the fold change [14, 22] was 1.09. For the same compound, the cell count [14, 23] was 2250 and the cell count [14, 24] was 2530.

For CCCCCC(=O)/C=C/[C@@H]1[C@@H](C/C=C\CCCC(=O)O)[C@@H](O)C[C@H]1O, the survival [13] was 66.1 (inactive), the fold change [14, 21] was 1.04 (inactive) and the fold change [14, 22] was 1.11. It also gave a cell count [14, 23] of 6170 and a cell count [14, 24] of 5940.

With C[C@H](CCC(=O)NCC(=O)O)[C@H]1CC[C@H]2[C@@H]3[C@H](O)C[C@@H]4C[C@H](O)CC[C@]4(C)[C@H]3C[C@H](O)[C@]12C the fluorescence slope change [12] was 91% (active), the survival [13] was 14.6 (inactive) and the parasite load remaining [15] was 142% (inactive) and 80.1% (inactive). The viability [15] was 103% and 76.4%, the fold change [14, 21] was 0.862 (inactive) and the fold change [14, 22] was 1.21. For the same compound, the cell count [14, 23] was 8770 and the cell count [14, 24] was 10200.

— PubChem BioAssay
